# Screening results as filed in PubChem BioAssay.
# An excerpt weighted towards active compounds, which were near 3.6% of everything screened.
# NPSR antagonist: qHTS Assay for Antagonists of the Neuropeptide S Receptor: cAMP Signal Transduction | Q6W5P4 | CHO-NPSR cells, cAMP TR-FRET, antagonist mode | Potency, µM (highest dose often 38.3 µM), inactives show at the top dose activity change, negative = inhibition, most hits filed as inhibitors | actives 1% (n = 220,000) | AID 1461, 2008; further: on the % scale 0 is the no-effect control and ±100 the full control effect; nearly all actives have a fitted effect of over 50% in size
# Target sequence (Q6W5P4 whole entry, looked up): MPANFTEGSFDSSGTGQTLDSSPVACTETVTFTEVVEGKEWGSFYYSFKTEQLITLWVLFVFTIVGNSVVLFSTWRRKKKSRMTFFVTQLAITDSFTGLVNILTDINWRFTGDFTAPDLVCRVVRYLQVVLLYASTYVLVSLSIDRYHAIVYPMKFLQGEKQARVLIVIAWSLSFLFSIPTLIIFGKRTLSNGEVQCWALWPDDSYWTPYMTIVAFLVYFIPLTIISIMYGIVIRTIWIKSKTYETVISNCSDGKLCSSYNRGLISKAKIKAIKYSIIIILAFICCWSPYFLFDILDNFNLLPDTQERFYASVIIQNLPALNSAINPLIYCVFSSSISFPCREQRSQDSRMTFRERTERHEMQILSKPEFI
# KDM4E inh: qHTS Assay for Inhibitors of Human Jumonji Domain Containing 2E (JMJD2E); Lysine-specific demethylase 4E (Homo sapiens), B2RXH2; JMJD2E catalytic domain, FDH-coupled NADH fluorescence (FDH is formaldehyde dehydrogenase); Potency, µM (series often up to 57.1 µM), for inactives: at the top dose activity change, negative = inhibition, most hits filed as inhibitors; actives 1.6% (n = 230,000); AID 2147, 2009; active means well fitted inhibition curve with a large enough effect, not every such curve was filed as active; inconclusive means small, poorly fitted or top-dose-only effect, or another doubt; inactive means no such curve, though single readings can be large or run the other way;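 further: 0% = wells with enzyme and -100% = buffer wells without enzyme; nearly all actives have a fitted effect of over 50% in size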
# Target sequence (B2RXH2 1-337 limits assumed): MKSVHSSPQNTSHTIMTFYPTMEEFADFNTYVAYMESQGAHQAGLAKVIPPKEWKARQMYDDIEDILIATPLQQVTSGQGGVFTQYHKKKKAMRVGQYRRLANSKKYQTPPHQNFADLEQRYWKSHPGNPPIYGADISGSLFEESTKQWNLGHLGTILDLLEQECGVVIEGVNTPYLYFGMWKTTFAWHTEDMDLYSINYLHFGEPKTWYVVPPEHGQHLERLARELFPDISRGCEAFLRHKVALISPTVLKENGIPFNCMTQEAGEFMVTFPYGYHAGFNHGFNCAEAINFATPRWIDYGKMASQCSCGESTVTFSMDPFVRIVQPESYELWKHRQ
# Epigenetic derep: Quantitative High-Throughput Screen for Regulators of Epigenetic Control; actives 0.2% (n = 280,000); murine LDR cells, GFP reporter derepression, 30 h; AID 1865, 2009; Potency, µM (top dose mostly 53.9 µM), inactives show at the highest dose GFP activation, hits mostly activators; further: % of control where 0% means no effect; nearly all actives have a fitted effect of over 60% in size
#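 Reporter derepression read as number of fluorescent GFP-positive objects, 20-120 um in size, counted by laser-scanning cytometer. Mouse LDR line with an epigenetically silenced CMV-GFP locus; compound incubation 30 h, 37 C.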
# Sfp PPTase inh: qHTS Assay for Inhibitors of Bacillus subtilis Sfp phosphopantetheinyl transferase (PPTase) | Potency, µM, without a hit: largest response in the series, negative = inhibition, actives largely listed as inhibitors | actives 3.5% (n = 310,000) | Biochemical Sfp PPTase activity, qHTS | AID 1490, 2009 | 4'-phosphopantetheinyl transferase ffp (Bacillus subtilis), Q9F4F7;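 further: the enzyme is Sfp with the accession as filed and its product quenches rhodamine fluorescence; 0% = enzyme reaction without inhibitor and -100% = no enzyme wells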
#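 Buffer: 50 mM Hepes-Na pH 7.6, 10 mM MgCl2, 0.01% Nonidet P-40, 0.01% BSA. Enzyme 15 nM, pre-exposed to compound 15 min; substrates then added and fluorescence change tracked over 30 min.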
# IMPase Li cell: qHTS Assay for Identifying the Cell-Membrane Permeable IMPase Inhibitors: Potentiation with Lithium | actives 0.35% (n = 210,000) | Potency, µM (doses to about 59.4 µM), without a hit: at the top dose activity, negative = IMPase inhibition, hits mostly inhibitors | AID 1457, 2008 | CHO-M1 cells, IP1 TR-FRET (IP-One), carbachol + lithium;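 further: IP1 builds up when IMPase is blocked and the TR-FRET signal falls; plate controls were basal vehicle for no effect and high inhibitor control for full effect; nearly all actives have a fitted effect of over 50% in size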
#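 Steps: plate 2000 CHO-M1 cells per well and culture 16–30 h; add compound and lithium; incubate 30 min, 37C; add d2-IP1 tracer and Eu cryptate anti-IP1 antibody in lysis buffer; read after 10 min at room temperature.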
# GCN5L2 inh: qHTS Assay for Inhibitors of GCN5L2; Histone acetyltransferase KAT2A (Homo sapiens), Q92830; GCN5L2 HAT assay, ThioGlo1 CoA-SH fluorescence; Potency, µM (highest dose often 58.9 µM), for the others: top-dose activity change, negative = inhibition, hits mostly inhibitors; actives 0.21% (n = 390,000); AID 504327, 2011; further: on the % scale 0 is the no-effect control and ±100 the full control effect
#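 Compounds, pin-transferred from DMSO stocks, meet 20nM GCN5L2 for 15 min before the reaction begins with H3(1-25) peptide (75uM) and acetyl-CoA (70uM). Thiol-reactive ThioGlo1 reports CoA release over 20 min at room temperature.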
# Starred values were filed as active, the others as inactive; ? = inconclusive; · = no result given; [ ] = remark or other dose. Unless noted, the call rests on the fitted dose curve; in most records, active means well fitted curve in the direction sought with a large enough effect; inconclusive means small, poorly fitted or top-dose-only effect, or another doubt; inactive means no such curve, though single readings can be large; an effect the other way counts as inactive or inconclusive. Potency means the concentration at half of the fitted maximal effect.
SMILES,NPSR antagonist,KDM4E inh,Epigenetic derep,Sfp PPTase inh,IMPase Li cell,GCN5L2 inh
CCOC(=O)c1cc2c(=O)n3ccccc3nc2n(Cc2ccco2)c1=NC(=O)c1cccc(OC)c1,-37%,?,1%,28µM*,-4%,-10%
CC(O)CCCCCCC/C=C/C=C/C(N)=O (stereo unspecified),·,·,1%[10.1 µM],2%,·,·
O=c1c2c([N+](=O)[O-])cc([N+](=O)[O-])cc2sn1-c1ccc(Br)cc1,26%,3.5µM*,4%,8.9µM*,4%,7.1µM*
CN1C(=O)N(C)C2=NNC=NC2(O)C1=O (stereo unspecified),·,?,2%,-25%,-2%,·
Cc1cccnc1Nc1nc(-c2ccc(O)c(O)c2)cs1,-22%[46.1 µM],?,-1%,50µM*,25%[38.3 µM],-9%
CC(C(=O)O)N1C(=O)/C(=C/C=C/c2ccco2)SC1=S (stereo unspecified),-16%[46.1 µM],0.89µM*,-2%,50µM*,-4%[38.3 µM],7.9µM*
O=C(O)Cc1sc(N/N=C\c2ccccc2)nc1-c1ccccc1,-13%,5%,-1%,40µM*,3%,-26%
Cn1cc(S(=O)(=O)N2CCCCCC2)cc1C(=O)NCc1ccccc1Cl,·,·,3%,·,·,2%
COc1cc(CNc2ccc(N3CCN(C(C)=O)CC3)cc2)ccc1OCc1ccccc1,28%,16µM*,2%,-27%,23%,29%
C[C@H](CCCC(C)(C)O)[C@H]1CC[C@H]2[C@@H]3CC=C4C[C@@H](O)CC[C@]4(C)[C@H]3CC[C@]12C,·,·,·,13%,·,-4%
CN(C)c1ccc(CN2CCC(C(N)=O)CC2)cc1,15%,28µM*,1%,19%,-4%,-11%
COc1ccc2nc(N3CCC(O)CC3)c(C#N)cc2c1,0%[46.1 µM],?,2%,-17%,-6%[38.3 µM],-20%
Cc1ccc(C)c(N2CCN(S(=O)(=O)c3ccc(-c4cc(C(F)(F)F)on4)s3)CC2)c1,·,·,0%,·,·,23%
CCC(NC(=O)Nc1cc(Cl)ccc1OC)c1c(-n2cccc2)sc2c1CCN(C)C2 (stereo unspecified),·,·,-1%,·,·,1%
O=[N+]([O-])c1ccc(Cl)c(/C=N/n2c(-c3ccncc3)n[nH]c2=S)c1,-10%,0%,-3%,56µM*,·,-1%
N=c1n(CC(=O)c2ccc(Br)s2)c2ccccc2n1Cc1ccccc1,?,2%,0%,14µM*,·,-6%
Cc1ccc(C)c(CN2C(=O)c3ccccc3S(=O)(=O)c3ccc(C(=O)N4CCN(Cc5ccccc5)CC4)cc32)c1,·,·,1%,·,·,-6%
CC1=C2[C@@H]([C@H](C)CC[C@H]2/C=C(\C)C(=O)O)[C@H](O)C1,·,·,·,·,-2%,·
CCC(C)[C@@H](NC(=O)OC(C)(C)C)c1nnc(S(=O)(=O)Cc2cccc(C)c2)o1 (stereo partly specified),?,8%,-1%,25µM*,7%[38.3 µM],-3%
CSCC[C@H](NC(=O)[C@@H](NC(=O)[C@H](CCC(=O)O)NC(=O)[C@H](CCSC)NC(=O)[C@H](CC(N)=O)NC(=O)[C@H](CCC(=O)O)NC(=O)[C@H](CC(N)=O)NC(=O)[C@H](CO)NC(=O)[C@H](C)N)[C@@H](C)O)C(=O)O,·,·,·,-3%,·,-10%
Cc1cc(NC(=O)CSc2nc(C(C)C)nc3ccccc23)no1,-15%[46.1 µM],6%,-1%,13%,13µM*,1%
COc1ccc2c(c1)nc(SCC(=O)c1ccc(Br)s1)n2C,-16%[46.1 µM],-5%,-1%,56µM*,-13%[38.3 µM],-11%
Cc1ccc(NS(=O)(=O)c2cc([N+](=O)[O-])ccc2NNC(=S)Nc2cccc(Cl)c2)c(C)c1,-26%,?,4%,7.9µM*,-8%,-27%
Cn1cccc1/C=C1\SC(=S)N(CC(=O)O)C1=O,-10%,-18%,-1%,-7%,13%,-6%
Fc1ccc(C2Nc3cccc4cccc(c34)N2)cc1,·,·,·,?,·,-15%
SMILES,NPSR antagonist,KDM4E inh,Epigenetic derep,Sfp PPTase inh,IMPase Li cell,GCN5L2 inh
CCOC(=O)C1Nc2ccc(C(=O)O)cc2C2C=CCC12 (stereo unspecified),·,·,·,22µM*,·,-18%
COc1cc(/C=N/NC(=S)NCCN2CCOCC2)cc(OC)c1O,2%,-5%,0%,22µM*,30%,-11%
OCC(O)CS (stereo unspecified),·,·,·,15%,·,-11%
Cc1[nH]c2ccccc2c1C(c1ccccn1)N1CCC(C(N)=O)CC1 (stereo unspecified),-2%[46.1 µM],?,-5%,63µM*,14%[38.3 µM],-4%
Cc1cccc(NC2=C(C#N)C(=O)NC3(CCCC3)S2)c1,0%,12%,2%,18µM*,·,-17%
CCOc1ccc(C(=O)c2ccc(OC)c(O)c2O)cc1,·,25µM*,-1%,-52%,15%,-7%
Cc1cccc(NC(=O)NCc2ccc3c(c2)cc(C)n3C)c1,30%[46.1 µM],-7%,0%,50µM*,?,-2%
C/C(CC1CC(COCCC(C)C)OC1=O)=N\NC(N)=S (stereo unspecified),-3%[46.1 µM],5%,-3%,79µM*,-4%[38.3 µM],-2%
CC(=O)OCON[N+]([O-])=NC1CCCCC1,·,·,·,7%,·,·
Cc1nc2ccc(S(=O)(=O)N3CCCCC3)cc2s1,·,·,·,20%,·,2%
CCOC(=O)COn1c(=O)c(-c2cccs2)[n+]([O-])c2ccccc21,-16%[46.1 µM],?,-3%,10µM*,5%[38.3 µM],-23%
[O-]/[N+](=C/c1ccc(F)cc1)c1ccc(Cl)cc1,0%[46.1 µM],3%,0%,40µM*,28%[38.3 µM],1%
C=C1c2cccc(C(F)(F)F)c2O[C@H](C(=O)OCC)[C@@H]1CCCCCC,·,·,7%,11%,3%,13%[88.6 µM]
Cn1c(N)c(C(=O)COC(=O)c2cc(-c3ccco3)nc3ccccc23)c(=O)n(Cc2ccccc2)c1=O,-30%,?,0%,45µM*,-2%,-27%
COc1ccc(C(=O)N2CCN(Cc3ccccn3)CC2)cc1,·,·,·,56µM*,·,-10%
CCCCN(C)CCNC(=O)c1nn(-c2ccc(OC)c(Cl)c2)c(=O)c2c1c1ccccc1n2C,·,·,8%,·,·,3%
COc1ccc(C2CC(=O)c3cc(-c4nc(-c5ccc(C)cc5)cs4)c(=O)[nH]c3C2)cc1 (stereo unspecified),·,·,0%,·,·,-4%
N/N=C1/CC(=O)NC(=O)N1,·,·,·,·,-5%,·
